# According to PubChem BioAssay (Tox21):
# Where “and” joins values, the source holds several entries; their conditions need not be identical. Identical values can stand only once. Inconclusive results are not listed. Where a call stands in place of a potency, no number is given. The source holds several records for some structures; these can differ, active in one and inactive in another. Calls of active or inactive are those of the source. Unless noted, the call rests on the fitted dose curve.
# Key:
# [1] = biological target: Peroxisome proliferator-activated receptor delta (Homo sapiens) (UniProt Q03181); assay: qHTS assay to identify small molecule agonists of the peroxisome proliferator-activated receptor delta (PPARd) signaling pathway (AID 743212)
# Summary of the method: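 Beta-lactamase reporter readout: a ratiometric FRET signal from the LiveBLAzer substrate after 2 h at room temperature. Compound exposure at 37 °C in PPARδ-bla HEK293H cells driven by an upstream activator sequence.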
# [2] = qHTS assay to identify small molecule antagonists of the peroxisome proliferator-activated receptor delta (PPARd) signaling pathway - cell viability counter screen (AID 743213; active means well fitted curve in the direction sought with a large enough effect in the repeat runs; an effect the other way counts as inactive or inconclusive; further: nearly all actives have a fitted effect of over 50% in size)
# Summary of the method: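 CellTiter-Glo was added to PPARd-bla HEK293H wells following 17 h compound treatment in the presence of 300 nM L165041. Luminescence was recorded after 30 min at room temperature.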
# [3] = qHTS assay to identify small molecule agonists of the farnesoid-X-receptor (FXR) signaling pathway - cell viability counter screen (AID 743218; active means well fitted curve in the direction sought with a large enough effect in the repeat runs; an effect the other way counts as inactive or inconclusive; further: nearly all actives have a fitted effect of over 45% in size)
# Summary of the method: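 Luminescence from CellTiter-Glo, read after 30 min at RT, reports viability of GeneBLAzer FXR-UAS-bla HEK 293T cells treated 16 h with compounds in the wells used for the beta-lactamase reporter.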
# [4] = qHTS assay to identify small molecule antagonists of the farnesoid-X-receptor (FXR) signaling pathway - cell viability counter screen (AID 743221; active means well fitted cell-killing curve with a large enough effect in the repeat runs, not every such curve was filed as active; further: nearly all actives have a fitted effect of over 50% in size)
# Summary of the method: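 HEK 293T FXR-bla cells, 5 h pre-incubation; compound + CDCA 50 uM final, 16 h, 37 C; beta-lactamase FRET read first, then CellTiter-Glo luminescence, 30 min RT.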
# [5] = biological target: Vitamin D3 receptor (Homo sapiens) (UniProt P11473); assay: qHTS assay to identify small molecule agonists of the vitamin D receptor (VDR) signaling pathway (AID 743222)
# Summary of the method: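 Beta-lactamase reporter readout (LiveBLAzer B/G FRET, 2 h RT) in VDR-bla cells after 16 h compound treatment at 37C, 5% CO2; cells pre-incubated 4 h before pin transfer of DMSO solutions.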
# [6] = biological target: Vitamin D3 receptor (Homo sapiens) (UniProt P11473); assay: qHTS assay to identify small molecule antagonists of the vitamin D receptor (VDR) signaling pathway (AID 743223; active means well fitted inhibition curve with a large enough effect in the signal ratio in the repeat runs, not every such curve was filed as active; the % refers to the signal ratio)
# Summary of the method: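 Beta-lactamase reporter read-out: FRET substrate fluorescence after 2 h at room temperature, following 16 h exposure of VDR-bla cells to test compound plus 3 nM (final) 1alpha,25-dihydroxyvitamin D3 agonist at 37C.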
# [7] = qHTS assay to identify small molecule antagonists of the vitamin D receptor (VDR) signaling pathway - cell viability counter screen (AID 743225; active means well fitted curve in the direction sought with a large enough effect in the repeat runs; an effect the other way counts as inactive or inconclusive; further: nearly all actives have a fitted effect of over 50% in size)
# Summary of the method: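 Viability counter screen run in the same wells as the beta-lactamase reporter assay: HEK 293T VDR-UAS-bla cells, 16 h compound exposure at 37C with 3 nM (final) 1-alpha,25-dihydroxyvitamin D3. CellTiter-Glo luminescence, 30 min, room temperature.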
# [8] = qHTS assay to identify small molecule agonists of the NFkB signaling pathway - cell viability counter screen (AID 1159515); further: series mostly up to about 61 µM; nearly all actives have a fitted effect of over 55% in size
# Summary of the method: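 ME-180 NFkB-bla cells, 2,000/well; overnight attach; compound 5 hr, 37 C/5% CO2; LiveBLAzer substrate 1.5 hr RT; then CellTiter-Glo in same wells, 30 min RT, luminescence read.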
# [9] = qHTS assay to identify small molecule agonists of the endoplasmic reticulum stress response signaling pathway (AID 1159516; active means well fitted activation curve with a large enough effect in the signal ratio in the repeat runs, not every such curve was filed as active; the % refers to the signal ratio)
# Summary of the method: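 HeLa ESRE-bla reporter line; cpd 5 h, 37 C/5% CO2; LiveBLAzer B/G FRET substrate 2 h RT; ex 405, em 460/530 nm.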
# [10] = qHTS assay to identify small molecule agonists of the endoplasmic reticulum stress response signaling pathway - cell viability counter screen (AID 1159517);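 further: HeLa cells carrying an ER stress response element beta-lactamase reporter; series mostly up to about 61 µM; nearly all actives have a fitted effect of over 50% in size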
# Summary of the method: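 ESRE-bla HeLa cells (1,500/well) were plated overnight at 37 C and exposed to compounds for 5 hr. After the 2 hr beta-lactamase substrate read, CellTiter-Glo went into the same wells, and luminescence was read after 30 min at room temperature.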
# [11] = qHTS assay to identify small molecule antagonists of the retinoid-related orphan receptor gamma (ROR-gamma) signaling pathway - cell viability counter screen (AID 1159520; active means well fitted curve in the direction sought with a large enough effect in the repeat runs; an effect the other way counts as inactive or inconclusive; further: nearly all actives have a fitted effect of over 50% in size; further: potency means the concentration at half of the fitted maximal effect)
# Summary of the method: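 Cytotoxicity was read from cellular ATP (CellTiter-Glo luminescence) after 16 hr at 37 C with 1 uM doxycycline induction. The inducer was added 2 hr after compound transfer to Tet-on ROR gamma CHO cells.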
# [12] = qHTS assay to identify small molecule agonists of the AP-1 signaling pathway - cell viability counter screen (AID 1159525); further: nearly all actives have a fitted effect of over 55% in size
# Summary of the method: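 Intracellular ATP by Cell Titer Glo luminescence (30 min, RT) in the same ME-180 AP-1-bla wells after the 5 h compound exposure at 37 °C. Normalised to tetra n-octyl ammonium bromide and DMSO controls.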
# [13] = qHTS assay to identify small molecule agonists of the AP-1 signaling pathway (AID 1159526); further: potency means the concentration at half of the fitted maximal effect
# [14] = biological target: Retinoic acid receptor RXR-alpha (Homo sapiens) (UniProt P19793); assay: qHTS assay to identify small molecule agonists of the RXR signaling pathway (AID 1159527); further: nearly all actives have a fitted effect of over 35% in size
# Summary of the method: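 Agonist mode; 9-cis retinoic acid positive control. HEK 293T UAS-bla reporter cells, 2% charcoal-stripped FBS, 16 hr compound exposure at 37 C/5% CO2. LiveBLAzer B/G FRET substrate 2 hr RT; ex 405, em 460/530 nm.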
# [15] = qHTS assay to identify small molecule agonists of the vitamin D receptor (VDR) signaling pathway - cell viability counter screen (AID 743224; active means well fitted curve in the direction sought with a large enough effect in the repeat runs; an effect the other way counts as inactive or inconclusive)
# Summary of the method: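 Cytotoxicity counter screen: VDR-bla cells, 16 h compound exposure at 37C, 5% CO2; CellTiter-Glo luminescence, 30 min RT, same wells as bla read.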
# [16] = qHTS assay to identify small molecule agonists of the peroxisome proliferator-activated receptor delta (PPARd) signaling pathway - cell viability counter screen (AID 743211; active means well fitted curve in the direction sought with a large enough effect in the repeat runs; an effect the other way counts as inactive or inconclusive; further: nearly all actives have a fitted effect of over 55% in size)
# Summary of the method: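 Read-out: CellTiter-Glo luminescence, 30 min RT, measured in the same wells as the beta-lactamase reporter. Cells: GeneBLAzer PPAR delta UAS-bla HEK293H, 3000 cells/well, compound exposure 17 h at 37C.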
# [17] = biological target: Bile acid receptor (Homo sapiens) (UniProt Q96RI1); assay: qHTS assay to identify small molecule antagonists of the farnesoid-X-receptor (FXR) signaling pathway (AID 743217; active means well fitted inhibition curve with a large enough effect in the signal ratio in the repeat runs, not every such curve was filed as active; the % refers to the signal ratio)
# Summary of the method: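 Read-out: beta-lactamase FRET fluorescence (LiveBLAzer B/G substrate, 2 h, room temperature) in GeneBLAzer FXR-UAS-bla HEK 293T cells. Compounds were co-dosed with 50 uM chenodeoxycholic acid (final) and incubated 16 h at 37 °C.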
# [18] = biological target: Bile acid receptor (Homo sapiens) (UniProt Q96RI1); assay: qHTS assay to identify small molecule agonists of the farnesoid-X-receptor (FXR) signaling pathway (AID 743220; active means well fitted activation curve with a large enough effect in the signal ratio in the repeat runs, not every such curve was filed as active; the % refers to the signal ratio)
# Summary of the method: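 FXR-UAS-bla HEK 293T cells carrying a UAS-driven beta-lactamase reporter were plated for 5 h at 37C/5% CO2, then exposed to DMSO-dissolved Tox21 10K compounds for 16 h at 37C. A LiveBLAzer B/G FRET substrate was loaded for 2 h at room temperature before fluorescence reading.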
# [19] = biological target: Nuclear receptor ROR-gamma (Homo sapiens) (UniProt P51449); assay: qHTS assay to identify small molecule antagonists of the retinoid-related orphan receptor gamma (ROR-gamma) signaling pathway (AID 1159521; active means well fitted curve in the direction sought with a large enough effect in the repeat runs; an effect the other way counts as inactive or inconclusive)
# Summary of the method: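 Luminescence readout (ONE-Glo, 30 min RT) after 16 h doxycycline induction; loss of signal scored as antagonism. CHO cells with TET-inducible RORγ and RORE-LUC reporter; compounds added 2 h before 1 uM final doxycycline.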
# Sequence of Vitamin D3 receptor (Homo sapiens) (P11473 whole entry, looked up): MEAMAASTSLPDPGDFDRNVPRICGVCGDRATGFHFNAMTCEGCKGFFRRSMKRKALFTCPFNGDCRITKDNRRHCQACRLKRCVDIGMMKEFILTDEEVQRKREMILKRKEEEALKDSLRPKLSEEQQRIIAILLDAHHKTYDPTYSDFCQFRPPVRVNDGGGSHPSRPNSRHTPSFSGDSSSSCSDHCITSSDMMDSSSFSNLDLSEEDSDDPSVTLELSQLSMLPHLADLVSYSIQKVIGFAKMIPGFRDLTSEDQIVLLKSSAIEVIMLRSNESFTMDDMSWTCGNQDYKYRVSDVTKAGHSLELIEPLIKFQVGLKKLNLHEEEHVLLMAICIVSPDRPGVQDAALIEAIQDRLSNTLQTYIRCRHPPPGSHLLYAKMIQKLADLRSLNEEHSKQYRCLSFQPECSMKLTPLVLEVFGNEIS
# Sequence of Peroxisome proliferator-activated receptor delta (Homo sapiens) (Q03181 whole entry, looked up): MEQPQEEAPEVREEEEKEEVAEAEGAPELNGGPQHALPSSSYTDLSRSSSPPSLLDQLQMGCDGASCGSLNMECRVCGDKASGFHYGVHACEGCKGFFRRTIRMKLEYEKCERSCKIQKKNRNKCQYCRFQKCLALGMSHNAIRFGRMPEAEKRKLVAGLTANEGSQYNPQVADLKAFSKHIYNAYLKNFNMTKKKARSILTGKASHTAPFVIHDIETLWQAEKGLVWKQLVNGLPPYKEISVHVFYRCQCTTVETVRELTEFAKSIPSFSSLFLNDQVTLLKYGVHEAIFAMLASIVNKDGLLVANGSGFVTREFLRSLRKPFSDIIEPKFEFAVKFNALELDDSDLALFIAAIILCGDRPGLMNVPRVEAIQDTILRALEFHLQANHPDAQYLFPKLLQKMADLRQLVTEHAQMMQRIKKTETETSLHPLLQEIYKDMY
# Sequence of Retinoic acid receptor RXR-alpha (Homo sapiens) (P19793 whole entry, looked up): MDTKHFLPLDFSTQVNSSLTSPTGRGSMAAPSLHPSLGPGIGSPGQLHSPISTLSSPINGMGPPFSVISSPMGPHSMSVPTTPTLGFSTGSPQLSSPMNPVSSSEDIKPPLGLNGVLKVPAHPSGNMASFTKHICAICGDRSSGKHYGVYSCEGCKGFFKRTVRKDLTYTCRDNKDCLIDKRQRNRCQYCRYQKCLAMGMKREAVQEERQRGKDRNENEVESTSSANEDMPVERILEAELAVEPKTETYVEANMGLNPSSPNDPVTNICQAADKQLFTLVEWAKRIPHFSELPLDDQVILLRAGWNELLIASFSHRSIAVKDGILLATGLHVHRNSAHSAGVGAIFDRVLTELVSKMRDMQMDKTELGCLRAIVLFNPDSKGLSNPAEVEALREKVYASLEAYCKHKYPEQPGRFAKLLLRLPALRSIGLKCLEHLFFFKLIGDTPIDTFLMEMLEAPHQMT
# Sequence of Bile acid receptor (Homo sapiens) (Q96RI1 whole entry, looked up): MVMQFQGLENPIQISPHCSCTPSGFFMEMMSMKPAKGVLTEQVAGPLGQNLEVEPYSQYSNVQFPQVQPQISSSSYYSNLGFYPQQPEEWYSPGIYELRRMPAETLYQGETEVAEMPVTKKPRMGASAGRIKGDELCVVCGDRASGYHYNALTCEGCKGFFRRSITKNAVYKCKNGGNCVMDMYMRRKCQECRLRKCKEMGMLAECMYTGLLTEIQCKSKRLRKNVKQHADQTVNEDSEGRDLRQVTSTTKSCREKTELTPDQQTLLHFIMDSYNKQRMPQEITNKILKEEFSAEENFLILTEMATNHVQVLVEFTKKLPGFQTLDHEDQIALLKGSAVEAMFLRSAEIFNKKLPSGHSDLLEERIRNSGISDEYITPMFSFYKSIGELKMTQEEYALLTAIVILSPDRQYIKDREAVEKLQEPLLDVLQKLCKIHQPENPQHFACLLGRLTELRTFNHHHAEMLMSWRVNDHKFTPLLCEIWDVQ
Compound,outcome [1],Potency [2],Potency [3],Potency [4],outcome [5],outcome [6],Potency [7],Potency [8],Potency [9],Potency [10],Potency [11],Potency [12],Potency [13],Potency [14],Potency [15],Potency [16],Potency [17],outcome [18],"activity, negative = cytotoxicity [11]",Potency [19]
CCCCCCCCCCCCCO,inactive,inactive,inactive,inactive,inactive,inactive,inactive,inactive,inactive,inactive,inactive,inactive,inactive,inactive,–,–,–,–,–,–
Cc1ccc(/C(=C\CN2CCCC2)c2ccccn2)cc1,inactive,–,inactive,inactive,inactive,inactive,inactive,inactive,inactive,inactive,inactive,inactive,–,inactive,inactive,–,–,–,–,–
CC(=O)[C@@]1(O)CC[C@H]2[C@@H]3C[C@H](C)C4=CC(=O)C=C[C@]4(C)[C@@]3(F)[C@@H](O)C[C@@]21C,inactive,inactive,inactive,inactive,inactive,inactive,inactive,inactive,inactive,inactive,inactive,inactive,inactive,inactive,inactive,inactive,inactive,inactive,–,–
CCCN1C=CN(C)C1,inactive,inactive,inactive,inactive,inactive,inactive,inactive,inactive,inactive,inactive,inactive,inactive,inactive,inactive,inactive,inactive,inactive,inactive,–,–
O=[Se](O)O,inactive,inactive,inactive,inactive,–,–,inactive,inactive,inactive,–,54.5 µM (active),inactive,inactive and 5.28 µM (active),–,inactive,inactive,–,–,-10.3% [at 19 µM] (inactive),1.65 µM (active)
C=C[C@H]1CN2CC[C@H]1C[C@H]2[C@H](O)c1ccnc2ccc(OC)cc12,inactive,–,inactive,inactive,–,–,–,inactive,inactive,inactive,inactive,inactive,inactive,inactive,–,–,–,–,–,–
c1ccc2c(c1)[nH]c1ccccc12,inactive,inactive,inactive,inactive,–,–,inactive,inactive,inactive,inactive,inactive,inactive,inactive,inactive,inactive,inactive,–,–,–,–
Oc1c(Cl)ccc(Cl)c1Cl,inactive,inactive,inactive,inactive,inactive,inactive,inactive,inactive,inactive,inactive,inactive,inactive,inactive,inactive,inactive,inactive,inactive,inactive,–,–
